Drawing on PubChem BioAssay (NCI), this text covers growth for 40 molecules.

SMILES strings stand for the structures. About 83,000 compounds went through this panel and 20% of them were active in at least one assay; those are over-represented in the sample as a whole.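 In brief: 96-well plates, 48 h treatment, single concentration, percent growth endpoint.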 Unmarked numbers belong to inactive results. Calls of active or inactive are those of the source.

The assay has as its system PC-3 prostate. The assay is described as follows: NCI-60 one-dose screen, 48 h (100 = growth as untreated, 0 = no growth, -100 = all killed). The conditions noted are these: 10 µM unless noted. The method, then: Growth inhibition of the PC-3 human tumor cell line is measured as a screen for anti-cancer activity. Cells are grown in 96 well plates and exposed to the test compound for 48 hours. Compounds are tested at a single concentration, which is 10^-5 M for most compounds. The reported endpoint is percent growth (GI% or GIPRCNT), where numbers from 0 - 100% represent growth inhibition, and numbers from -100% - 0 represent cell death. For example, a value of 40 represents 60% growth inhibition. A value of 0 means no net growth occurred over the course of the experiment. A value of -40 indicates 40% of cells at the beginning of the experiment died by the end of the experiment. A value of -100 means all cells are dead at the end of the experiment.
NCI-60 Human Tumor Cell Lines Screen was performed using the standard one-dose NCI protocol, which is described in more detail at https://dtp.cancer.gov/discovery_development/nci-60/default.htm.
Compounds with GIPRCNT values below 10 were considered active. Activity score was based on GIPRCNT using the following formula: […]
Score is 0 for GIPRCNT values of 100 or above, 50 for GIPRCNT values of 0, and 100 for GIPRCNT values of -100.
On to `CS(=O)(=O)c1ccc2c(c1)c1c(n2Cc2ccc(Cl)cc2)CCCC1`, for which the growth was 51.9%.

On to `c1cncc(-c2cn3nc(-c4c[nH]c5ccccc45)sc3n2)c1`, for which the growth is 48.7%.

On to `CCN1C(=O)N(CC)C2SC(N/N=C/c3ccc(OC)cc3)=NC21` (stereo not given), for which the growth is 28.9%.

Consider `CCc1ccc(NC(=O)N[C@@H](Cc2cccc(F)c2)C(=O)N[C@@H]2C(=O)N3CCC[C@H]3C(=O)N3CCCC[C@H]3C(=O)N[C@@H](CO)C(=O)N3C[C@H](C)C[C@H]3C(=O)O[C@H]2C)c(F)c1`, for which the growth was 17.5%.

Turning to `COc1cc(O)c2c(c1)/C=C/C[C@H](O)[C@H](O)C(=O)/C=C\C[C@H](C)OC2=O`, the growth is 42.6%.

Turning to `CC(=O)NC(C)(C)C(=O)N1CCC[C@H]1C(=O)NC(C)(C)C(=O)N[C@@H](C)C(=O)NC(C)(C)C(=O)N[C@@H](C)C(=O)N[C@@H](CCC(N)=O)C(=O)NC(C)(C)C(=O)N[C@H](C(=O)NC(C)(C)C(=O)NCC(=O)N[C@@H](CC(C)C)C(=O)NC(C)(C)C(=O)N1CCC[C@H]1C(=O)N[C@H](C(=O)NC(C)(C)C(=O)NC(C)(C)C(=O)N[C@@H](CCC(N)=O)C(=O)N[C@@H](CCC(N)=O)C(=O)N[C@H](CO)Cc1ccccc1)C(C)C)C(C)C`, the growth was 28.3% [4.25 µM].

On to `CNC(=O)c1cc(Oc2ccc3nc(NC(=O)c4cccc(C(F)(F)F)c4)sc3c2)ccn1`, for which the growth was 102%.

For `C=C(C)C(=O)O[C@H]1C[C@@]2(C)OC(=CC2=O)[C@H](C)[C@H](O)[C@H]2OC(=O)C(=C)[C@@H]21`, the growth was 79.7%.

`COc1ccc(CCN2C(=O)/C(=C/c3nc(CO)cs3)SC2=S)cc1`: the growth is 74%.

As for `CCCCSc1nnc(-c2ccc(-c3ccc(Cl)cc3)nc2C)o1`, the growth was 91.9%.

For the molecule `Oc1ccc(CSc2nnc(-c3ccccc3)o2)c2cccnc12`, the growth was 21.8%.

For `C[C@@H]1C[C@H]2C(=O)OCC(NC(=O)[C@H](Cc3cc(F)cc(F)c3)NC(=O)Nc3ccc(Cl)cc3F)C(=O)N3CCC[C@H]3C(=O)N3CCCC[C@H]3C(=O)N[C@@H](C)C(=O)N2C1` (stereo not given in full), the growth was 17.3%.

For `O=C1Nc2ccc(Cl)cc2/C1=C/c1ccc(OCc2ccc(Br)cc2F)cc1`, the growth is 93%.

`CN1CCN(Cc2ccc(NC(=O)c3cncc(C#Cc4[nH]nc5ncncc45)c3)cc2C(F)(F)F)CC1`: the growth was 81.3%.

Take `IP(CCCCCCCCCCSc1n(Cc2ccc3ccccc3c2)c(-c2ccccc2)c(-c2ccccc2)[n+]1Cc1ccc2ccccc2c1)(c1ccccc1)(c1ccccc1)c1ccccc1`: the growth was -80.4% (active).

`c1ccc(-c2c(-c3ccccc3)[n+](Cc3ccc4ccccc4c3)c(-c3ccccc3)n2Cc2ccc3ccccc3c2)cc1`: the growth was -87.3% (active).

Take `COc1ccc([C@@H]2[C@@H](O)C(=O)N2c2cc(OC)c(OC)c(OC)c2)cc1Cl`: the growth was 17.5%.

Regarding `O=C(CSc1nnc(-c2cccs2)n1-c1ccccc1)Nc1ccc(F)cc1`, the growth was 99%.

As for `COc1ccc(C2C(C#N)=C(N)Oc3c2sc2ccc(C)cc32)cc1` (stereo not given), the growth is 33.1%.

In the case of `NC(=O)c1c(NC(=O)c2cccc(C(F)(F)F)c2F)sc2c1CCC(=O)C2`, the growth was 17.9%.

Turning to `CC1CCc2c(sc3nc(SCC(=O)N/N=C/c4ccc(Cl)cc4)n(-c4ccccc4)c(=O)c23)C1` (stereo not given), the growth is 95.3%.

In the case of `CC(C)Sc1nc(NC2CC2)c(C#N)c(-c2ccccc2)n1`, the growth is 92.5%.

Regarding `Cc1ccccc1NC1CC(=O)N(c2ccc(Cl)cc2Cl)C1=O` (stereo not given), the growth is 97.2%.

`C#CCOc1ccc(/C=N/Nc2nc(-c3cc(Cl)ccc3Cl)cs2)cc1`: the growth was 87.1%.

As to `CCCCCc1ccc(S(=O)(=O)N(C(C)=O)c2cccc(-c3csc(N(CCN4CCN(C)CC4)C(C)=O)n3)c2)cc1`, the growth is 62.5%.

For the molecule `Oc1ccccc1-c1nnc(SCc2ccc(O)c3ncccc23)n1-c1ccccc1`, the growth is 20.5%.

Regarding `Cc1ccc(-c2nnc3sc(C4=Cc5ccccc5OC=C4)nn23)cc1`, the growth is 96.7%.

As to `IP(CCCSc1n(Cc2ccc3ccccc3c2)c(-c2ccccc2)c(-c2ccccc2)[n+]1Cc1ccc2ccccc2c1)(c1ccccc1)(c1ccccc1)c1ccccc1`, the growth is 32.1%.

As to `Cc1cc(F)cc(NS(=O)(=O)c2ccc(-c3cnc(C4CC4)o3)cc2)c1`, the growth is 17.4%.

For the molecule `CCc1ccc(NC(=O)N[C@@H](Cc2cccc(C)c2)C(=O)N[C@@H]2C(=O)N3CCC[C@H]3C(=O)N3CCCC[C@H]3C(=O)N[C@@H](CO)C(=O)N3C[C@H](C)C[C@H]3C(=O)O[C@H]2C)c(F)c1`, the growth is 17.8%.

For the molecule `CS(=O)(=O)c1nccc(-c2c(-c3ccc(F)c(OCCc4ccc(F)cc4)c3)nc3sccn23)n1`, the growth was -62.2% (active).

In the case of `NC(=S)N/N=C(/C=C/c1cn(-c2ccccc2)nc1-c1ccc(Cl)cc1)c1cc2ccccc2oc1=O`, the growth was 28%.

`C=C(C)[C@@H]1CC[C@]2(COS(C)(=O)=O)CC[C@]3(C)[C@H](CC[C@@H]4[C@@]5(C)CCCNC(C)(C)[C@@H]5CC[C@]43C)[C@@H]12`: the growth is 67.7%.

`O=c1oc2ccc(-c3ccc(F)cc3F)cc2c(=O)n1-c1cccc(C(F)(F)F)c1`: the growth is 6.82% (active).

As for `C#C[C@]1(O)CC[C@H]2[C@@H]3CC=C4c5sc(-c6cccc(F)c6)nc5CC[C@]4(C)[C@H]3CC[C@@]21C`, the growth was 68.7%.

With `COc1ccc(/C=N/Nc2nc(N/N=C/c3ccc(OC)cc3O)nc(N3CCOCC3)n2)c(O)c1`, the growth was 35.8%.

In the case of `NS(=O)(=O)Oc1ccc2nc(Nc3ccc(F)c(F)c3)ccc2c1`, the growth was 90.6%.

On to `Oc1ccccc1-c1nnc(SCc2ccc(O)c3ncccc23)o1`, for which the growth was 19.2%.

On to `NS(=O)(=O)c1ccc(Nc2nc(N/N=C/c3ccc(C(F)(F)F)cc3)nc(Nc3ccccc3)n2)cc1`, for which the growth was 14.4%.

Take `COc1cc2c3c(n(CCCNCC4CC4)c(=O)c2cc1OC)-c1cc2c(cc1C3=O)OCO2`: the growth is 40%.
